# Experimental data as given in the supplement of paper PMC8540655.
# Values without a mark were called inactive.
# Test system: Aedes aegypti larvae
# Assay: larval motility relative to same well at 0 h (fraction); higher = more motile (less active compound), active = 0.4 or less
# Settings: 10 µM; 2 h
# Protocol: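 MMV Pandemic Response Box compounds were tested at 10 µM (1% v/v DMSO) on Aedes aegypti larvae (18-24 h after hatching, about 10 per well, 96-well plates). Motility was quantified with INVAPP (200-frame movies) at 0, 2 and 24 h. Each well's motility was divided by its own 0 h score, and the median of 3 independent screens is reported.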
row,Structure (SMILES),larval motility
1,C(=C\c1nc2ccccc2[nH]1)/c1ccc2c(c1)OCO2,0.765
2,CC(C)(C)NC(=O)N[C@H](C(=O)N1C[C@H]2[C@@H]([C@H]1C(=O)NC(CC1CCC1)C(=O)C(N)=O)C2(C)C)C(C)(C)C (stereo not given in full),0.758
3,CCNC(=O)Nc1cc(-c2ccccc2)c(-c2cncc(C(=O)O)c2)cn1,0.236 (active)
4,Nc1ccc(-c2nc3cc(C(F)(F)F)ccc3n2C23CC4CC(CC(C4)C2)C3)cc1,1.1
5,Nc1nc(C(F)(F)F)cc2c1[nH]c(=O)n2Cc1ccccc1,0.857
6,Clc1ccc(Cn2c(CN3CCCC3)nc3ccccc32)cc1,1.09
7,O=C(Nc1ccc(F)cc1)c1nn(-c2ccccc2)c(=O)cc1Cl,1.14
8,C[C@H](Cn1cnc2c(N)ncnc21)OCP(=O)(O)O,1.31
9,CNCC(=O)OCc1cccnc1N(C)C(=O)OC(C)[n+]1cnn(C[C@](O)(c2cc(F)ccc2F)[C@@H](C)c2nc(-c3ccc(C#N)cc3)cs2)c1 (stereo not given in full),1.02
10,Cc1c(F)cccc1NC(=O)Nc1ccc(Cl)c(S(=O)(=O)[C@H]2CCCNC2)c1O,0.645
11,O=C(NC(=O)N1CCCc2ccccc21)c1cccc(Cl)c1,0.838
12,COc1ccc(SCC(=O)N2c3ccccc3Sc3ccccc32)cc1,0.631
13,CC(C)(C)c1ccc(C(=O)NC(=O)N2CCCc3ccccc32)cc1,0.973
14,O=C(Nc1ccccc1C(=O)O)c1cccc(Oc2ccccc2)c1,0.522
15,COc1ccc(C)cc1NC(=O)c1ccc(S(=O)(=O)N2CCCCC2)cc1,1.12
16,CCOc1ccc(/C=N/NC(=O)C2CC2c2ccc(C(C)(C)C)cc2)cc1OCC (stereo not given),1.29
17,CCO/N=C/c1ccc(OCCCCN2CCN(c3ccncc3)C2=O)cc1,1.36
18,CCOc1noc2cc(OCCC3CCN(c4ccc(C)nn4)CC3)ccc12,0.793
19,CC1CN(c2ncnc3c2c(-c2ccccc2)cn3-c2ccc(F)cc2)CC(C)O1 (stereo not given),0.791
20,FC(F)(F)Oc1ccc(Nc2ccc3cccc(Cl)c3n2)cc1,0.563

# Same assay, conditions: 10 µM; 24 h
row,Structure (SMILES),larval motility
1,C(=C\c1nc2ccccc2[nH]1)/c1ccc2c(c1)OCO2,1.01
2,CC(C)(C)NC(=O)N[C@H](C(=O)N1C[C@H]2[C@@H]([C@H]1C(=O)NC(CC1CCC1)C(=O)C(N)=O)C2(C)C)C(C)(C)C (stereo not given in full),0.813
3,CCNC(=O)Nc1cc(-c2ccccc2)c(-c2cncc(C(=O)O)c2)cn1,0.433
4,Nc1ccc(-c2nc3cc(C(F)(F)F)ccc3n2C23CC4CC(CC(C4)C2)C3)cc1,1.22
5,Nc1nc(C(F)(F)F)cc2c1[nH]c(=O)n2Cc1ccccc1,0.614
6,Clc1ccc(Cn2c(CN3CCCC3)nc3ccccc32)cc1,1.28
7,O=C(Nc1ccc(F)cc1)c1nn(-c2ccccc2)c(=O)cc1Cl,0.91
8,C[C@H](Cn1cnc2c(N)ncnc21)OCP(=O)(O)O,1.07
9,CNCC(=O)OCc1cccnc1N(C)C(=O)OC(C)[n+]1cnn(C[C@](O)(c2cc(F)ccc2F)[C@@H](C)c2nc(-c3ccc(C#N)cc3)cs2)c1 (stereo not given in full),0.736
10,Cc1c(F)cccc1NC(=O)Nc1ccc(Cl)c(S(=O)(=O)[C@H]2CCCNC2)c1O,0.669
11,O=C(NC(=O)N1CCCc2ccccc21)c1cccc(Cl)c1,1.04
12,COc1ccc(SCC(=O)N2c3ccccc3Sc3ccccc32)cc1,1.01
13,CC(C)(C)c1ccc(C(=O)NC(=O)N2CCCc3ccccc32)cc1,0.629
14,O=C(Nc1ccccc1C(=O)O)c1cccc(Oc2ccccc2)c1,1.44
15,COc1ccc(C)cc1NC(=O)c1ccc(S(=O)(=O)N2CCCCC2)cc1,1.26
16,CCOc1ccc(/C=N/NC(=O)C2CC2c2ccc(C(C)(C)C)cc2)cc1OCC (stereo not given),1.4
17,CCO/N=C/c1ccc(OCCCCN2CCN(c3ccncc3)C2=O)cc1,1.3
18,CCOc1noc2cc(OCCC3CCN(c4ccc(C)nn4)CC3)ccc12,1.06
19,CC1CN(c2ncnc3c2c(-c2ccccc2)cn3-c2ccc(F)cc2)CC(C)O1 (stereo not given),0.856
20,FC(F)(F)Oc1ccc(Nc2ccc3cccc(Cl)c3n2)cc1,0.29 (active)
